Experimental data published in PubChem BioAssay AID1159580 (chemical genetic matrix, 2015).
“And” between values parts separate entries of the source, which are not always exact repeats. Equal entries are not always repeated. The whole screen tested about 5,500 compounds, of which about 2,000 (36%) were called active. About 18% were inconclusive and are not listed. Rule as the data show it: active = normalized growth mostly below about 0.91 (no sharp cut-off); inconclusive = no clear call, values can overlap the other calls; inactive = mostly above about 0.92. The list shows a part of the results.

Assay: chemical genetic growth profiling, strain panel (AID 1159580);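 also: tested at 20 µM; growth read once vehicle control cultures reached saturation at 30 °C; 1 = growth at the plate median or of vehicle wells; lower values mean less growth of the strain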
Conditions: S. cerevisiae deletion strains, growth OD

Measured: normalized growth

NC1=NCCN1CC(=O)O
inactive: locus YAL013W, strain DEP1, hits give low values 0.99 | locus YAL021C, strain ccr4, hits give low values 1.02 | locus YAL026C, strain drs2, hits give low values 1.02 | locus YAL030W, strain snc1, hits give low values 1.03 | locus YBL061C, strain skt5, hits give low values 1.01 | locus YBR009C, strain hhf1, hits give low values 1 | locus YBR021W, strain FUR4, hits give low values 1 | locus YBR023C, strain chs3, hits give low values 1.01 | locus YBR171W, strain sec66, hits give low values 1.01 | locus YBR229C, strain ROT2, hits give low values 0.96 | locus YBR231C, strain swc5, hits give low values 1.01 | locus YBR279W, strain paf1, hits give low values 1.01 | locus YCL011C, strain gbp2, hits give low values 1.04 | locus YCL016C, strain dcc1, hits give low values 1.01 | locus YCL029C, strain bik1, hits give low values 0.997 | locus YCL069W, strain vba3, hits give low values 1.01 | locus YCR088W, strain abp1, hits give low values 1.02 | locus YDL005C, strain med2, hits give low values 1.01 | locus YDL035C, strain GPR1, hits give low values 0.989 | locus YDL040C, strain nat1, hits give low values 1.01 | locus YDL074C, strain BRE1, hits give low values 0.924 | locus YDL101C, strain DUN1, hits give low values 0.961 | locus YDL134C, strain PPH21, hits give low values 1.01 | locus YDL185W, strain tfp1, hits give low values 0.986 | locus YDL192W, strain arf1, hits give low values 0.992 | locus YDR001C, strain nth1, hits give low values 1.01 | locus YDR069C, strain doa4, hits give low values 1.02 | locus YDR101C, strain arx1, hits give low values 0.996 | locus YDR137W, strain rgp1, hits give low values 1.04 | locus YDR150W, strain NUM1, hits give low values 0.986 | locus YDR159W, strain sac3, hits give low values 0.958 | locus YDR162C, strain NBP2, hits give low values 0.99 | locus YDR195W, strain ref2 1.02 | locus YDR297W, strain sur2, hits give low values 1 | locus YDR318W, strain mcm21, hits give low values 0.995 | locus YDR334W, strain swr1, hits give low values 1.01 | locus YDR335W, strain msn5, hits give low values 1.01 | locus YDR388W, hits give low values 0.989 | locus YDR392W, strain spt3, hits give low values 0.86 | locus YDR502C, strain sam2, hits give low values 0.988 | locus YEL003W, strain gim4, hits give low values 0.996 | locus YEL037C, strain rad23, hits give low values 1.02 | locus YEL061C, strain CIN8 (second series), hits give low values 1.03 | locus YEL061C, strain CIN8, hits give low values 0.981 | locus YER015W, strain faa2, hits give low values 1.02 | locus YER016W, strain bim1, hits give low values 1.03 | locus YER110C, hits give low values 0.988 | locus YER111C, strain swi4, hits give low values 1.03 | locus YER155C, strain BEM2 (second series), hits give low values 0.911 | locus YER155C, strain BEM2, hits give low values 1 | locus YER167W, strain BCK2, hits give low values 0.984 | locus YFR010W, strain ubp6, hits give low values 1.01 | locus YGL078C, strain dbp3, hits give low values 0.997 | locus YGL086W, strain mad1, hits give low values 0.98 | locus YGL167C, strain pmr1, hits give low values 1.01 | locus YGL173C, strain kem1, hits give low values 1 | locus YGL227W, strain vid30, hits give low values 1.04 | locus YGL240W, strain doc1, hits give low values 1 | locus YGL248W, strain PDE1, hits give low values 0.971 | locus YGL253W, strain hxk2, hits give low values 1.01 | locus YGR135W, strain pre9, hits give low values 1.01 | locus YGR229C, strain SMI1, hits give low values 1.02 | locus YGR252W, strain gcn5, hits give low values 1.01 | locus YHR013C, strain ard1, hits give low values 0.996 | locus YHR027C, strain rpn1, hits give low values 1.02 | locus YHR030C, strain SLT2, hits give low values 0.998 and 0.992 | locus YHR079C, strain IRE1 (second series), hits give low values 0.997 | locus YHR079C, strain IRE1, hits give low values 0.992 | locus YHR094C, strain hxt1, hits give low values 0.995 | locus YHR129C, strain ARP1, hits give low values 0.999 | locus YHR142W, strain chs7, hits give low values 0.992 | locus YHR200W, strain rpn10, hits give low values 0.99 | locus YIL066C, strain RNR3, hits give low values 0.966 | locus YIL073C, strain SPO22, hits give low values 1.07 | locus YIL125W, strain kgd1, hits give low values 0.984 | locus YIR030C, strain dcg1, hits give low values 0.994 | locus YJL092W, strain hpr5, hits give low values 1.01 | locus YJL095W, strain BCK1 (second series), hits give low values 1.02 | locus YJL095W, strain BCK1, hits give low values 0.969 and 0.972 | locus YJL115W, strain asf1, hits give low values 1.02 | locus YJL129C, strain trk1, hits give low values 1 | locus YJL134W, strain LCB3, hits give low values 0.988 | locus YJL154C, strain vps35, hits give low values 1.02 | locus YJL164C, strain tpk1, hits give low values 0.986 | locus YJL166W, strain qcr8, hits give low values 1 | locus YJL168C, strain set2, hits give low values 0.989 | locus YJL187C, strain SWE1 (second series), hits give low values 0.964 | locus YJL187C, strain SWE1, hits give low values 1
